# This is a sample that favours compounds with a hit; in the whole collection about 2.3% have one here.
# Nrf2 ARE act: qHTS of Nrf2 Activators | AREc32 ARE-luciferase reporter (MCF7-derived line), luminescence, 24 h | Potency, µM (highest dose often 46.1 µM), inactives show top-dose activation, most hits filed as activators | hit rate 0.31% among 410,000 | AID 624171, 2012; further: potency means the concentration at half of the fitted maximal effect; % of control where 0% means no effect; nearly all actives have a fitted effect of over 65% in size
#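 AREc32 cells carrying an ARE-driven firefly luciferase reporter were seeded at 1000 cells/well in OPTI-MEM with 5% FBS, then exposed to compound for 24 hr at 37 deg C. Luminescence was read with Steady-Glo after 30 min at RT.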
# Apoferritin bind: qHTS Assay for Identification of Novel General Anesthetics. Ferritin light chain (Equus caballus), P02791. apoferritin/1-aminoanthracene competitive binding, fluorescence. Potency, µM (doses to about 77.5 µM), for inactives: at the top dose activity change, negative = displacement, actives largely listed as inhibitors. hit rate 0.074% among 350,000. AID 485281, 2010; further: potency means the concentration at half of the fitted maximal effect; on the % scale 0 is the no-effect control and ±100 the full control effect; nearly all actives have a fitted effect of over 20% in size
# Target sequence (P02791 2-175 limits assumed): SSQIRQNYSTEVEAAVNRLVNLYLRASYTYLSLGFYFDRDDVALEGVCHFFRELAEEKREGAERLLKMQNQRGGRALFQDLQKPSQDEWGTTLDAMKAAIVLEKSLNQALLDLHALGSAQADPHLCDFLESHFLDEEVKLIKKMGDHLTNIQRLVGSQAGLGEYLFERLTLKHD
#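 Steps: apoferritin (10 uM) was premixed with half-saturated 1-AMA in PBS, compounds were pin-transferred, plates stood 10 min at room temperature, fluorescence was read at 380/535 nm, and curves were fitted with a Hill equation.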
# IDH1 R132H inh: qHTS for Inhibitors of mutant isocitrate dehydrogenase 1 (IDH1): qHTS; Isocitrate dehydrogenase [NADP] cytoplasmic (Homo sapiens), O75874; IDH1-R132H enzyme, NADPH consumption, diaphorase/resazurin fluorescence; Potency, µM (titrated, usually from 76.6 µM), without a hit: at the top dose activity change, negative = inhibition, actives largely listed as inhibitors; hit rate 0.093% among 390,000; AID 602179, 2012; further: potency means the concentration at half of the fitted maximal effect; on the % scale 0 is the no-effect control and ±100 the full control effect; nearly all actives have a fitted effect of over 65% in size
# Target sequence (O75874 whole entry R132H, stated change not applied): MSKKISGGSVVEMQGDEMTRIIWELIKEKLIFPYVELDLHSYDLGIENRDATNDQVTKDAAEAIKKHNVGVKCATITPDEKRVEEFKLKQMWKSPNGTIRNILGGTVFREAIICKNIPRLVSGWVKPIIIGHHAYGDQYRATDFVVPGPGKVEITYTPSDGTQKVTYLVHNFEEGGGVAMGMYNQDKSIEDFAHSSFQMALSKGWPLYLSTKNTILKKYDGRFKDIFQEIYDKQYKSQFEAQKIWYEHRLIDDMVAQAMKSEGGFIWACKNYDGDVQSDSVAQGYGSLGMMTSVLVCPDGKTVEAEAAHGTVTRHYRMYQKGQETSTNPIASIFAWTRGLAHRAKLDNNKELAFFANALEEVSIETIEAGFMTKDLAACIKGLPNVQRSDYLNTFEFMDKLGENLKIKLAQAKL
#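 IDH1-R132H (0.5 ug/mL) preincubated 30 min with compound, then NADPH (0.016 mM) and alpha-KG (2 mM) added; 80 min at RT, pH 7.5. Remaining NADPH coupled via diaphorase/resazurin to fluorescence (540/590 nm); concentration-response curves normalized to no-enzyme control.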
# A549 tox: Nrf2 qHTS screen for inhibitors: counterscreen for cytotoxicity; A549 ARE-Fluc cells, CellTiter-Fluor viability, 18-24 h; hit rate 0.16% among 390,000; Potency, µM (doses to about 46 µM), inactives show at the highest dose activity change, negative = cytotoxicity, most hits filed as inhibitors; further: potency means the concentration at half of the fitted maximal effect; on the % scale 0 is the no-effect control and ±100 the full control effect
#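 A549 ARE-Fluc cells in 5% FBS OPTI-MEM, 5000 cells/well, rested 2 h then exposed to compounds in concentration-response for 18-24 h at 37 °C. Viability by CellTiter-Fluor fluorescence (Ex 405/Em 525) after 30 min; luciferase luminescence (BugLite, 15 min, RT) read afterwards.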
# Giardia killer: Small Molecules that selectively kill Giardia lamblia: qHTS; Giardia lamblia trophozoite viability; activity change, % at 7.66 µM, hits read low; hit rate 0.15% among 340,000; in the data active means activity change below about -80%; inconclusive means between about -30% and that limit;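 further: parasites exposed to compound for two days anaerobically before the ATP read; on the % scale 0 is the no-effect control and ±100 the full control effect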
#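 Compounds were tested on trophozoites seeded at 100 cells/well and held 48 hrs at 37 deg C anaerobically. An ATP-based luminescent kit measured the remaining live cells.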
# Nrf2 block: Nrf2 qHTS screen for inhibitors | A549 ARE-Fluc reporter, luciferase luminescence, 18-24 h | Potency, µM (titrated, usually from 46 µM), inactives show at the highest dose activity change, negative = inhibition, most hits filed as inhibitors | hit rate 2.1% among 360,000; further: potency means the concentration at half of the fitted maximal effect; on the % scale 0 is the no-effect control and ±100 the full control effect; nearly all actives have a fitted effect of over 60% in size
#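 In this cell-based qHTS, ARE-driven firefly luciferase in A549 cells reports Nrf2 activity; the luminescent signal after BugLite lysis is the measured value, with a prior CellTiter-Fluor read for cell health.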
# Starred values were filed as active, the others as inactive; ? = inconclusive; . = no result shown; [ ] = another dose, or the depositor's remark. Unless noted, the call rests on the fitted dose curve; in most records, active means well fitted curve in the direction sought with a large enough effect; inconclusive means small, poorly fitted or top-dose-only effect, or another doubt; inactive means no such curve, though single readings can be large; an effect the other way counts as inactive or inconclusive.
SMILES,Nrf2 ARE act,Apoferritin bind,IDH1 R132H inh,A549 tox,Giardia killer,Nrf2 block
CC1CCC2(CC1)NC(=O)N(CC(=O)Nc1cccc(S(=O)(=O)N3CCCCC3)c1)C2=O (stereo unspecified),-1%,.,2%,-2%,-12,18µM*
COc1ccc(C(=O)Nc2ccc(-c3nc4ccccc4s3)c(Cl)c2)cc1Cl,0%,-7%,-10%,1%,.,18%
COc1ccc(S(=O)(=O)Nc2ccc3c(c2)OCO3)cc1OC,0%,-10%,0%,1%,4,3%
O=c1oc2ccccc2c2c1C1O[C@](c3ccsc3)(Cc3ccccc31)O2,.,-17%[15.3 µM],.,.,.,.
C=CCn1c(SCc2ccc(C(=O)Nc3nccs3)cc2)nnc1-c1ccc(C)c(Cl)c1,1%,3%,3%,-18%,3,21µM*
Cc1csc(-c2coc3cc(O)cc(C)c3c2=O)n1,10µM*,?,3%,1%,-7,?
Cn1nc(C(F)(F)F)c2cc(C(=O)Nc3ccc(F)cc3)sc21,0%,6%,6%,?,-7,?
COc1ccc(CCNc2cc(N3CCN(C(=O)c4ccc(C)cc4)CC3)ccc2[N+](=O)[O-])cc1OC,.,5%,.,.,.,.
CCN(CC)C(=O)[C@H]1C[C@H](CC(=O)NCC23CC4CC(CC(C4)C2)C3)C(=O)N2CCc3c([nH]c4ccc(Cl)cc34)[C@]12C,0%,.,-15%,-23%,2,23µM*
CCOC(=O)Cc1csc(NC(=O)/C=C\c2ccccc2Cl)n1,?,-2%,-1%,-16%,?,26µM*
Cc1ccc(-c2noc(CSc3nnc(-c4ccncc4)n3-c3ccc(C)cc3)n2)cc1,-1%,?,2%,-15%,-4,?
O=C(Nc1ccccc1N1CCOCC1)c1ccccc1NS(=O)(=O)c1ccc(F)c(F)c1,0%,-22%,-9%,-18%,-3,21µM*
CCOC(=O)c1c(S(=O)(=O)N2CCCC(C(=O)N3CCN(c4ccc(F)cc4)CC3)C2)c(C)n(C)c1C (stereo unspecified),0%,-14%,0%,7%,.,.
Cc1cc(C)nc(NCCCc2ccccc2)n1,0%,?,3%,11%,-9,-6%
COc1ccc(NC(=O)N(C)C[C@@H]2OCc3cn(nn3)CCCC(=O)N([C@@H](C)CO)C[C@H]2C)cc1,-1%,.,-1%,.,.,.
C=C1C(=O)[C@@]23[C@H](O)C[C@@H]4C(C)(C)CC[C@H](O)[C@@]4(C)[C@@H]2CC[C@@H]1[C@H]3O,-3%,4%,-1%[38.3 µM],?,-11,18µM*
Cc1cc(C)n2ncc(C(=O)NCC(C)C)c2n1,.,.,.,12%,.,-6%
COC(=O)c1c(NC(=O)c2ccccc2)sc(C(N)=O)c1C,1µM*,-4%,-1%,-6%,8,?
Cc1cccc(Nc2nc3c(S(=O)(=O)c4ccc(Br)cc4)nnn3c3ccsc23)c1C,0%,-10%,-16%,2%,.,-19%
Cc1cc(C)nc(SCCC(=O)Nc2ccccc2Cl)n1,0%,-4%,24%,0%,1,12µM*
C=CC[n+]1c(-c2ccc(OCC)cc2)csc1NNC(=O)Nc1ccccc1,13%,?,-4%,-6%,5,15µM*
CCN(Cc1ccccc1)C(=O)c1cc2c(s1)-c1c(C)cccc1OC2,4%,82%,-16%,5%,.,-10%
COc1ccc(-n2nc([N+](=O)[O-])c(=NCc3ccco3)n2O)cc1,15%,-16%,11%,2%,-5,?
CC(C)OCCCNc1ncnc2c1[nH]c1ccccc12,3%,-6%,2%,-22%,3,12µM*
Cc1ccc2[nH]c(=O)c(CN(CCCO)Cc3nnnn3Cc3ccccc3)cc2c1,.,.,.,2%,-3,-28%
SMILES,Nrf2 ARE act,Apoferritin bind,IDH1 R132H inh,A549 tox,Giardia killer,Nrf2 block
CCN1C(=O)/C(=C2/C=Cc3cc(C)ccc3N2CC)N(C)C1=S,0%,-14%,10%,23µM*,-4,?
CCN(CC)CCCNc1nc2ccccc2c2[nH]c3ccc(OC)cc3c12,-1%,.,7%,?,-84*,?
Cc1ccc(-c2nnc(Nc3ccccc3)c3ccccc23)cc1S(=O)(=O)NCC1CCCO1 (stereo unspecified),0%,48%,4%,-3%,-8,?
CCC12CN3CC(CC)(CN(C1)C3c1ccc([N+](=O)[O-])o1)C2=O (stereo unspecified),-1%,-3%,-2%,-8%,-86*,-3%
CCOc1c(Br)cc(C2CC(=O)Nc3cc4c(cc32)OCO4)cc1OC (stereo unspecified),0%,-2%,4%,1%,.,21µM*
Nc1c(N2CCCC2)cc(Cl)c2nonc12,1%,-5%,1%,?,-3,16µM*
CC(C)c1noc(-c2ccccc2OCC(=O)Nc2ccc([N+](=O)[O-])cc2)n1,-1%,-10%,2%,4%,.,-4%
COc1ccccc1C(=O)Nc1ccc2nc(N3CCC(C)CC3)cc(C)c2c1,-1%,432%,.,-11%,.,-16%[9.27 µM]
CCOc1ccc(CCNC(=O)c2cc(=O)[nH]c3ccc(S(=O)(=O)N4CCCCC4C)cc23)cc1OCC (stereo unspecified),1%,?,-6%,-1%,.,.
Clc1ccsc1-c1ccnc(-n2cccc2)n1,10µM*,-16%,-4%,8%,-4,?
C=CCSC1=N/C(=C\C=C\c2ccco2)C(=O)S1,13µM*,-13%,0%,-19%,-5,-2%

# Compound activity as filed in PubChem BioAssay.
